Rows were chosen to be rich in hits. Some 0.8% of all compounds tested hit in one or more screens of this group.
TRPML1 agonist – agonists of human TRPML1 channel. Q9GZU1. TRPML1-expressing cells, Ca2+ dye fluorescence, FDSS. activation, % (concentration not given with the values). actives 0.12% (n = 410,000); in the data active = activation above about 50%; inconclusive = mostly about 30% to 49%; also: 0% is about no effect
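Tet-induced TRPML1-DL cells, 1,500 per well, cultured overnight, were loaded with a no-wash Ca2+ dye for 45–90 min. Calcium fluorescence was recorded on the FDSS for 110 s after compound addition, before the EC80 agonist (4 uM 54-4) was added.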
GRP78 ERSR act – ER stress response induction in glioma; U87-MG GRP78 promoter luciferase reporter, 16 h; Potency, µM, without a hit: top-dose activation, usual class: activators; actives 0.02% (n = 420,000); AID 602332; active = well fitted activation curve with a large enough effect; inconclusive = small, poorly fitted or top-dose-only effect; inactive = no such curve, though single readings can be large or run the other way; also: potency is read from the fitted curve at half-maximal effect; series mostly up to about 76 µM; % of control where 0% means no effect; nearly all actives have a fitted effect of over 35% in size
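ERSR induction read as luciferase luminescence (Bright-Glo, 10 min at room temperature) in stably transfected human U87-MG glioma cells exposed to compounds for 16 h, using GRP78 as sensor.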
TRHR PAM – TRH receptor (human) allosteric enhancement. P34981. TRHR cells, fluo-8 calcium fluorescence, EC20 TRH enhancement. enhancement, % at 2 µM. actives 0.66% (n = 360,000). AID 493056; in the data active = enhancement above about 30%; also: 0% is about no effect
Target sequence (P34981 whole entry, looked up): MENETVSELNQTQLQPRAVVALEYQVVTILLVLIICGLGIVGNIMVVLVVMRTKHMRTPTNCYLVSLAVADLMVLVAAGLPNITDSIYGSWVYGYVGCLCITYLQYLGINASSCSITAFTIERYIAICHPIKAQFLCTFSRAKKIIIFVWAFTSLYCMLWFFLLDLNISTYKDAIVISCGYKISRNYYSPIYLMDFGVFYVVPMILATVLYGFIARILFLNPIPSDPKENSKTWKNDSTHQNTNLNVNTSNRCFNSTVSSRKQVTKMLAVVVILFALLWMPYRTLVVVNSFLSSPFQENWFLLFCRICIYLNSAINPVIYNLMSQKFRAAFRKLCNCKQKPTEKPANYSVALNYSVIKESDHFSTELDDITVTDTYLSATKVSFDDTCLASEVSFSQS
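TRHR-expressing cells loaded with fluo-8 calcium dye were read kinetically (ex 480/em 530) during compound addition, then stimulated with an EC20 of TRH (10 nM final). Enhancement of the Gq-mediated intracellular calcium response was scored.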
TRHR agonist – activates the human TRH receptor; P34981; TRHR cells, calcium flux fluo-8, FDSS agonist mode; activation, % at 2 µM; actives 0.18% (n = 360,000); in the data active = activation above about 30%; also: 0% is about no effect
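Fluo-8-loaded TRHR cells; 10 s baseline, compound added, kinetic Ca2+ fluorescence read 1/s, agonist mode.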
TRPML1 blocker – inhibitors of human TRPML1 channel; Q9GZU1; TRPML1-inducible cells, Ca2+ dye fluorescence, FDSS; stronger effect = lower value; inhibition of EC80 agonist-evoked calcium signal; activity change, negative = inhibition, % (no concentration beside the values); actives 0.02% (n = 390,000); in the data active = activity change below about -50%; inconclusive = between about -30% and that limit;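 also: stimulus is agonist 54-4 at its EC80 concentration; % is scaled to controls: 0 for no effect and ±100 for the full control effect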
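Calcium fluorescence in TRPML1-DL cells induced overnight with Tet: a 110 s read after compound pin addition, then a 110 s antagonist read after challenge with 54-4 at 4 uM final (EC80).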
Starred values were filed as active, the others as inactive; ? = inconclusive; / = no result shown.

SMILES	TRPML1 agonist	GRP78 ERSR act	TRHR PAM	TRHR agonist	TRPML1 blocker
CCC(=O)N1CCc2cc(S(=O)(=O)NCCC(=O)Nc3ccc(OC)cc3)ccc21	-1	-4%	3	0	-3
COc1ccc(OC)c(-c2cc(Cl)c3c(c2)CC(CNC(=O)c2cccnc2SC)O3)c1 (configuration not stated)	/	-4%	/	/	/
O=C(N/N=C/c1ccco1)c1cc(-c2cccc3ccccc23)n[nH]1	2	6%	36*	0	10
CCC1CCCCN1C(=O)c1cc2c(=O)n3cccc(C)c3nc2s1 (configuration not stated)	0	0%	39*	0	2
Cn1nc(C(F)(F)F)c(CO)c1Sc1ccc(F)cc1	1	-4%	30*	0	-4
COc1ccc(/C=C/C(=O)OCC(=O)Nc2cccc(C(C)=O)c2)cc1	1	0%	37*	0	-10
N#CCCN(C(=O)CN1C(=O)NC2(CCCC2)C1=O)c1ccccc1F	0	-2%	-10	0	-6
CC(=O)N1CCC[C@H]1C(=O)NCC1Cc2cc(-c3cnccn3)cc(Cl)c2O1 (some centres not stated)	/	-2%	/	/	/
COc1ccc(Nc2nc(N3CCOCC3)nc(N3CCOCC3)n2)cc1	/	-4%	4	-1	/
COc1ccccc1-[n+]1c(C)cc(/C=C2\Sc3ccccc3N2C)cc1C	65*	-9%	90*	61*	-12
Cn1c(=O)c2cc(NC(=O)Cc3ccccc3F)ccc2n1-c1ccc(C(C)(C)C)cc1	63*	1%	/	/	/
Cc1nn(C)c2c1c(-c1ccccc1)cc(=O)n2Cc1ccc(Cl)cc1	3	0%	39*	1	58
CCOC(=O)CN1C(=O)S/C(=C/c2ccc3c(c2)n(C)c(=O)n3C)C1=O	1	-1%	-3	0	-1
Cn1nccc1C(=O)Nc1sc2c(c1C#N)CCCC2	1	6%	0	2	7
COc1ccc(C(=O)NCC(=O)N2CCN(c3ccccc3)CC2)cc1	0	-4%	-1	-1	0
CN(C)c1ccc(/C=C(/C#N)C(=O)NCc2ccccc2)o1	20	2%	-2	43*	3
Clc1ccc2[nH]c3c(c2c1)CNCC3	1	-5%	38*	1	-15
Cc1ccc(NC(=O)c2cc(S(=O)(=O)N(C)C)ccc2N2CCCC2)cc1F	2	32µM*	-11	0	6
CCC1(C2CCN(Cc3ccc(C)s3)CC2)NC(=O)N(CC2COc3ccccc3O2)C1=O (configuration not stated)	/	-4%	/	/	/
COc1ccc2[nH]c3c(c2c1)CNCC3	0	-7%	/	/	-2
O=C(COc1ccc(F)cc1Br)Nc1ccccc1N1CCCC1	0	-2%	/	/	-2
Cc1cccc2cc(CN(C(=O)c3ccc(-c4ccc(F)cc4)cc3)C3CC3)c(N3CCC(O)CC3)nc12	/	-3%	/	/	/
O=C(O)c1cc(O)ccc1N=Nc1ccccc1	-1	28µM*	-4	0	-2
COc1ccc(CN2CCOc3ccc(CN4CCC(O)(c5cccnc5)CC4)cc3C2)c(C)c1C	/	-6%	/	/	/
Cc1nc(CC(=O)NCC2Cc3cc(F)cc(-c4ccc(F)c(C)c4)c3O2)cs1 (configuration not stated)	/	-3%	/	/	/
SMILES	TRPML1 agonist	GRP78 ERSR act	TRHR PAM	TRHR agonist	TRPML1 blocker
CCC(NC(=O)Cc1c(C)c2ccc(OC)c(C)c2oc1=O)C(=O)NC(Cc1ccc(Cl)cc1)C(=O)O (configuration not stated)	/	-1%	9	0	/
Cc1cc(C)nc(OC(=O)c2c(Cl)cc(Cl)cc2Cl)n1	0	-1%	30*	-1	0
N#C/C(=C\c1ccc(-c2ccc(Cl)c(C(=O)O)c2)o1)c1nc2ccccc2[nH]1	4	-2%	3	26	-21
Cc1ccc2nccnc2c1	0	-11%	/	/	/
O=C(OCCN1C(=O)c2cccc3c(N4CCOCC4)ccc(c23)C1=O)c1ccc(Cl)cc1Cl	26	-7%	6	71*	-2
Cc1ccc(C)c(Nc2nc3c(S(=O)(=O)c4ccc(C(C)C)cc4)nnn3c3ccsc23)c1	2	-3%	4	1	8
COCCNC(=O)Cc1ccc(NC(=O)N2CCCCc3ccccc32)cc1	-1	2%	4	1	-10
COc1ccc(/C=C2\SC(=S)N(C(C)C(=O)NC3C=CS(=O)(=O)C3)C2=O)cc1 (configuration not stated)	2	13%	-5	0	?
COCc1c(C(=O)N2CC3CCC2C3)cnn1-c1nccc(-c2ccccc2OC)n1 (configuration not stated)	/	1%	/	/	/
CC1=CC(C)(C)N(C(=O)CN2C(=O)c3ccccc3C2=O)c2ccccc21	96*	-5%	-1	0	-4
CCc1ccc(CNc2ccc3c(c2)ncn3C)cc1	0	5%	31*	0	14
CCOC(=O)c1noc2nc(C)n(CC(=O)NC(C)CC)c(=O)c12 (configuration not stated)	0	1%	34*	0	?
Cc1ccc(-n2c(CCc3ccccc3)n[nH]c2=S)cc1C	0	-3%	31*	0	9
Cc1oc(-c2ccccc2NC(=O)c2ccsc2)nc1CN(C)CC1CC=CCC1 (configuration not stated)	/	-6%	/	/	/
CCC(C)C(NC(=O)c1ccccc1NC(=O)c1ccc(OC)cc1)C(=O)NCCCn1ccnc1 (configuration not stated)	0	-1%	39*	0	40
CCN1CCN(C(=O)c2cc(NC(=O)COC)cc3nc(-c4ccncc4)n(C)c23)CC1	/	-2%	/	/	/
N=C1/C(=C\c2coc3ccccc3c2=O)C(=O)N=C2SC(c3ccncc3)=NN12	112*	2%	33*	146*	-14
O=C(/C=C/c1ccc(N2CCC(c3ccccc3)=N2)cc1)c1ccccc1	87*	2%	-3	57*	-3
C/C(=N\NC(=O)c1ccco1)c1ccc(NC(=O)C(F)(F)F)cc1	0	-1%	39*	0	-12
